# Laboratory results taken from PubChem BioAssay (NCATS).
# Records with an inconclusive call do not appear. Activity calls are given as the source filed them. Calls follow the shape of the dose curve; as a rule, active = well fitted curve in the direction sought with a large enough effect; inconclusive = small, poorly fitted or top-dose-only effect, or another doubt; inactive = no such curve, though single readings can be large or run the other way.
# Target: Thioredoxin reductase 1, cytoplasmic (Rattus norvegicus) (UniProt O89049)
# Experiment: qHTS Assay for Substrates of Mammalian Selenoprotein Thioredoxin Reductase 1 (TrxR1) (AID 488772);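 also: a drop in NADPH fluorescence below the no-compound background marks a TrxR1 substrate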
# Details: purified TrxR1, NADPH consumption substrate assay; series mostly up to 57.1 µM
# Description: The selenoprotein thioredoxin reductase (TrxR; EC 1.8.1.9) is a FAD containing homodimeric pyridine nucleotide-disulfide oxidoreductase with many cellular roles. Together with NADPH and its prime substrate thioredoxin (Trx), the enzyme forms the core of the Trx system. The mammalian Trx system exerts a wide spectrum of functions including redox regulation, antioxidant defense, regulation of transcription factors as well as support of cell growth and replication. Many of these functions involve the reduction of Trx, which may subsequently reduce a number of different substrates including ribonucleotide reductase, peroxiredoxins or NFkB. Mammalian TrxR itself also has a broad substrate specificity, reducing both protein and non-protein substrates, including low molecular weight compounds such as dehydroascorbate, lipoic acid, ubiquinone, and juglone. In addition, several drugs in clinical use for anticancer treatment are indeed known to target TrxR1.
# This BioAssay is a validation of an NADPH fluorescence-based, dual-purpose qHTS rTrxR1 assay designed to find potential inhibitors and substrates of rTrxR1. For this particular BioAssay, actives are potential substrates. See related BioAssay for inhibitors data deposition.
# Assay protocol: 2 uL of reagents (buffer in column 4 as negative control and 90 nM rTrxR1 in columns 1-3 and 5-48) were dispensed into Greiner black solid-bottom 1,536-well assay plates, followed by 1 uL of NADPH (400 uM final concentration) to each well. The plates were centrifuged at 1000 rpm for 15 seconds and subsequently incubated for 5 min at room temperature (~22 deg C) to allow for rTrxR1 reduction. Compounds (23 nL) were then transferred via Kalypsys pin tool equipped with 1536-pin array (10 nL slotted pins, V&P Scientific, San Diego, CA). In addition, a duplicate 2-fold serial dilution of the control compounds auranofin, a known gold-based TrxR1 inhibitor, and juglone (5-hydroxy-1,4-naphthoquinone), a natural TrxR1 substrate, were pin-transferred to columns 2 and 3, respectively. After incubation for 15 min at room temperature (~22 deg C), 1 uL of selenite (400 uM final concentration) were dispensed to each well. The plate was immediately transferred to a ViewLux high-throughput CCD imager (PerkinElmer), wherein kinetic measurements of NADPH fluorescence (Ex 340 nm, Em 450 nm) were acquired (8 minute kinetic read, see Table 1). Read 1 was utilized to assess the capacity of a compound to serve as an rTrxR1 substrate, i.e. a decrease in NADPH fluorescence compared to the no-compound background is an indication of a substrate behavior for that particular compound. For inhibitory activity of a compound, delta values, computed as the difference in fluorescence intensity between the first and last reads of an 8-minute time kinetic window, were used. All reagents were diluted in an assay buffer consisting of 50 mM Tris-HCl, pH 7.5, 2 mM EDTA, and 0.01% Tween-20.
# Throughout the screen, reagent bottle and all liquid lines were made light-tight to minimize reagent degradation. All screening operations were performed on a fully integrated robotic system (Kalypsys, San Diego, CA) containing one RX-130 and two RX-90 anthropomorphic robotic arms (Staubli, Duncan, SC). Library plates were screened starting from the lowest and proceeding to the highest concentration, and a 'double-pinning' step of the highest concentration was required to access higher concentrations of compounds. Vehicle-only plates, with DMSO being pin-transferred to the columns 5-48, were inserted uniformly at the beginning and the end of each library in order to monitor and record any shifts in the background, which can be affected by reagent dispensers or loss in enzyme activity over time. Screening data were corrected, normalized, and concentration-effect relationships were derived by using publicly-available curve fitting algorithms developed in-house (http://ncgc.nih.gov/pub/openhts).
# Thioredoxin reductase 1, cytoplasmic (Rattus norvegicus), sequence (O89049 whole entry, looked up): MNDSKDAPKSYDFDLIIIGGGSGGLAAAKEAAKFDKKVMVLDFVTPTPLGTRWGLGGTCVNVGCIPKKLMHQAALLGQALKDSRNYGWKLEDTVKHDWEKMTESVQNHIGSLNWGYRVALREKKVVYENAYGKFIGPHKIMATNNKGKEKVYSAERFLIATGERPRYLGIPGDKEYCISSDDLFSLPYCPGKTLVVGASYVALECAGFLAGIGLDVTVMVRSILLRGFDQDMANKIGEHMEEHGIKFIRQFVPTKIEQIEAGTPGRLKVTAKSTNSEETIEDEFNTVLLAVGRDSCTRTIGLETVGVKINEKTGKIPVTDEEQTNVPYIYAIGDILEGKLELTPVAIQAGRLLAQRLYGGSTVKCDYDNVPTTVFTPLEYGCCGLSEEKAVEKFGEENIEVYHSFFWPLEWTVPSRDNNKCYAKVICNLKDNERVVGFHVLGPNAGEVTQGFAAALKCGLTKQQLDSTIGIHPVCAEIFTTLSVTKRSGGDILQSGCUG
row,SMILES,outcome
1,CNc1ccc2oc(C[C@H]3O[C@@]4(CC[C@H]3C)O[C@H]([C@H](C)C(=O)c3ccc[nH]3)[C@H](C)C[C@H]4C)nc2c1C(=O)O,inactive
2,COc1cc(CC(C)N)c(OC)cc1I (stereo not given),inactive
3,CCCC[N+]1(C)C2CC(OC(=O)[C@H](CO)c3ccccc3)CC1C1OC12 (stereo not given in full),inactive
4,NC(Cc1cc(O)c(O)cc1O)C(=O)O (stereo not given),inactive
5,CCOC(=O)c1ncn2c1[C@@H]1CCCN1C(=O)c1cc(OC)ccc1-2,inactive
6,CN1CCC(c2c[nH]c3ccc(O)cc23)CC1,inactive
7,C[C@H](Cc1ccc2c(c1)OC(C(=O)O)(C(=O)O)O2)NC[C@H](O)c1cccc(Cl)c1,inactive
8,CC(=O)c1c(O)c(C)c(O)c(Cc2c(O)c3c(c(C(=O)/C=C/c4ccccc4)c2O)OC(C)(C)C=C3)c1O,inactive
9,COc1ccc2c(c1)c(CCN1CCOCC1)c(C)n2C(=O)c1cccc(Cl)c1Cl,inactive
10,COc1ccc2c(c1)[C@@]13CCCC[C@H]1[C@@H](C2)NCC3,inactive
11,CCCn1c(C)c(C(=O)c2ccc3ccccc3c2)c2ccccc21,inactive
12,C[C@H](N)Cc1cccc(C(F)(F)F)c1,inactive
13,CCCN(CCC)C1CCc2cccc(O)c2C1 (stereo not given),inactive
14,COc1ccc(OC)c(C(O)C(C)N)c1 (stereo not given),inactive
15,Ic1ccccc1CNC1C2CCN(CC2)C1C(c1ccccc1)c1ccccc1 (stereo not given),inactive
16,C=CCN1CCC23c4c5ccc(O)c4O[C@H]2C(=O)CC[C@@]3(O)C1C5 (stereo not given in full),inactive
17,CN1CC[C@@]2(C)c3cc(O)ccc3N(C)C12 (stereo not given in full),inactive
18,N#CCCN,inactive
19,OC1CCCCC1N1CCC(c2ccccc2)CC1 (stereo not given),inactive
20,CC(C)[C@@]1(NC(=O)[C@@H]2C[C@@H]3c4cccc5[nH]cc(c45)C[C@H]3N(C)C2)O[C@@]2(O)[C@@H]3CCCN3C(=O)[C@H](Cc3ccccc3)N2C1=O,inactive

row,SMILES,outcome
1,COC(=O)N1CCN(C(=O)Cc2ccc(Cl)c(Cl)c2)C(CN2CCCC2)C1 (stereo not given),inactive
2,Cc1o[nH]c(=O)c1CC(N)C(=O)O (stereo not given),inactive
3,CCCN(CCC)C1Cc2cc(OC)c(OC)cc2C1,inactive
4,CCCN(CCC)[C@@H]1CCc2cccc(O)c2C1,inactive
5,C[N+]1(C)CCN(c2ccccc2)CC1,inactive
6,CCCn1c(=O)c2[nH]c(C3CCCC3)nc2n(CCCOC(=O)c2ccc(S(=O)(=O)F)cc2)c1=O,inactive
7,CC(C)(O)[C@@H]1C2OC(=O)[C@@H]1[C@]1(O)C[C@H]3O[C@]34C(=O)O[C@H]2[C@]14C (tested in a mixture with another compound),inactive
8,C[N+](C)(C)CC#CCN1CCCC1=O,inactive
9,CCCN(CCC)[C@H]1CCc2c(F)ccc(O)c2C1,inactive
10,NC(C(=O)O)c1cc(=O)[nH]o1 (stereo not given),inactive
11,NCC(O)c1cc(O)c(O)cc1F (stereo not given),inactive
12,CCn1cnc2c(Nc3cccc(Cl)c3)nc(N[C@@H]3CCCC[C@@H]3N)nc21,inactive
13,NC(=O)COc1c(F)cc(SCCNS(=O)(=O)c2ccccc2)cc1F,inactive
14,NC(=O)c1cc(N2CC2)c([N+](=O)[O-])cc1[N+](=O)[O-],inactive
15,CC(N)[C@H](O)c1ccc(O)c(O)c1 (stereo not given in full),inactive
16,CN(C(=O)Cc1ccc(Cl)c(Cl)c1)C(CN1CCCC1)c1cccc(OCC(=O)O)c1 (stereo not given),inactive
17,C[N+]1(C)CCc2cc3c(cc2[C@H]1[C@@H]1OC(=O)c2c1ccc1c2OCO1)OCO3,inactive
18,C[N+](C)(C)CC#CCOC(=O)Nc1cccc(Cl)c1,inactive
19,CCCN1CCc2cccc3c2[C@H]1Cc1ccc(O)c(O)c1-3,inactive
20,Cc1cc([C@@H]2CCCN2C)on1,inactive
